According to PubChem BioAssay (NCATS):
Records with an inconclusive call do not appear. Entries that show only a call come without a potency. A number with no mark means an inactive call. The source made the active and inactive calls. The call rests on the fitted dose curve; in most records, active means well fitted inhibition curve with a large enough effect; inconclusive means small, poorly fitted or top-dose-only effect; inactive means flat fitted curve, though single readings scatter.

How the values were obtained:
[1] = system: CRL-7250; assay: Cytotoxic Profiling of Annotated Libraries Using Quantitative High-Throughput Screening (AID 1296008); conditions: Five cell lines viability, CellTiter-Glo ATP luminescence, 48-72 h; hits give low values
Method in brief: (§1)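 Cells exposed to compounds for 48 or 72 hr at 37 degrees Celsius. Viability read as ATP-coupled luminescence with CellTiter-Glo after 10 min at room temperature.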

[2] = system: HEK293; assay: as above; conditions: Five cell lines viability, CellTiter-Glo ATP luminescence, 48-72 h; hits give low values
Method in brief: as §1

[3] = system: HaCat; assay: as above; conditions: Five cell lines viability, CellTiter-Glo ATP luminescence, 48-72 h; hits give low values
Method in brief: as §1

[4] = system: KB-3-1; assay: as above; conditions: Five cell lines viability, CellTiter-Glo ATP luminescence, 48-72 h, hits give low values
Method in brief: as §1

[5] = system: NIH3T3; assay: as above; conditions: Five cell lines viability, CellTiter-Glo ATP luminescence, 48-72 h; hits give low values
Method in brief: as §1

[6] = system: HACAT; assay: qHTS assay to identify novel small-molecules to repurpose for Merkel cell carcinoma treatment (AID 1296009); conditions: MCC and control cell lines, CellTiter-Glo viability, 72 h; at 44.8 µM (top of the series) unless noted
Method in brief: (§2)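 Dose-response viability screen; 72 hr exposure at 37 degree celsius; CellTiter-Glo added, 10 min room temperature, luminescence read; RLUs scaled between no-cell and DMSO wells.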

[7] = system: MCC-13; assay: as above; conditions: MCC and control cell lines, CellTiter-Glo viability, 72 h; series mostly up to 46 µM
Method in brief: as §2

[8] = system: MCC-26; assay: as above; conditions: MCC and control cell lines, CellTiter-Glo viability, 72 h; series mostly up to 46 µM
Method in brief: as §2

[9] = system: P93_24; assay: qHTS profiling for inhibitors of Plasmodium falciparum proliferation (AID 504749); further: potency means the concentration at half of the fitted maximal effect; conditions: P. falciparum in erythrocytes, SYBR Green DNA, 72 h; series mostly up to 28.7 µM
Method in brief: (§3)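 Each compound contacts P. falciparum-infected red blood cells for 72 h at 37 C; lysis buffer (Tris, EDTA, saponin, Triton X, SYBR Green I) is added and fluorescence measured next morning; values normalized to controls.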

[10] = system: P94_40; assay: as above; conditions: P. falciparum in erythrocytes, SYBR Green DNA, 72 h; series mostly up to 28.7 µM
Method in brief: as §3

[11] = system: PAD; assay: as above; conditions: P. falciparum in erythrocytes, SYBR Green DNA, 72 h; series mostly up to 28.7 µM
Method in brief: as §3

[12] = system: PC15; assay: as above; conditions: P. falciparum in erythrocytes, SYBR Green DNA, 72 h; series mostly up to 28.7 µM
Method in brief: as §3

[13] = system: PC26; assay: as above; conditions: P. falciparum in erythrocytes, SYBR Green DNA, 72 h; series mostly up to 28.7 µM
Method in brief: as §3

[14] = system: PC49; assay: as above; conditions: P. falciparum in erythrocytes, SYBR Green DNA, 72 h; series mostly up to 28.7 µM
Method in brief: as §3

[15] = system: SC27B; assay: as above; conditions: P. falciparum in erythrocytes, SYBR Green DNA, 72 h; series mostly up to 28.7 µM
Method in brief: as §3

[16] = system: TAB109; assay: as above; conditions: P. falciparum in erythrocytes, SYBR Green DNA, 72 h; series mostly up to 28.7 µM
Method in brief: as §3

[17] = system: TAB113; assay: as above; conditions: P. falciparum in erythrocytes, SYBR Green DNA, 72 h; series mostly up to 28.7 µM
Method in brief: as §3

[18] = system: TAB165; assay: as above; conditions: P. falciparum in erythrocytes, SYBR Green DNA, 72 h; series mostly up to 28.7 µM
Method in brief: as §3

[19] = system: HEK293T; assay: qHTS assay to identify novel small-molecules to repurpose for Merkel cell carcinoma treatment (AID 1296009); conditions: MCC and control cell lines, CellTiter-Glo viability, 72 h; at 44.8 µM (top of the series) unless noted
Method in brief: as §2

[20] = system: W2; assay: qHTS profiling for inhibitors of Plasmodium falciparum proliferation (AID 504749); further: potency means the concentration at half of the fitted maximal effect; conditions: P. falciparum in erythrocytes, SYBR Green DNA, 72 h; series mostly up to 28.7 µM
Method in brief: as §3
Further: nearly all actives have a fitted effect of over 60% in size.

SMILES: NC(=O)N[C@@H](CCC(=O)O)C(=O)O
- outcome [1]: inactive
- max response [2]: -4.43%
- outcome [3]: inactive
- max response [4]: -19.7%
- outcome [5]: inactive
- outcome [6]: inactive
- outcome [7]: inactive
- outcome [8]: inactive

SMILES: C[C@@H](c1ncncc1F)C(O)(Cn1cncn1)c1ccc(F)cc1F (stereo partly drawn)
- max response [1]: -4.65%
- max response [2]: 2.6%
- outcome [3]: inactive
- max response [4]: -2.08%
- max response [5]: -3.08%
- outcome [6]: inactive
- outcome [7]: inactive
- outcome [8]: inactive

SMILES: O=c1[nH]c(=O)n([C@H]2C[C@H](O)[C@@H](CO)O2)cc1I
- outcome [1]: inactive
- max response [2]: -0.666%
- outcome [3]: inactive
- max response [4]: 5.94%
- outcome [5]: inactive
- outcome [6]: inactive
- outcome [7]: inactive

SMILES: C[n+]1ccccc1/C=N/O
- max response [1]: -2.33%
- max response [2]: -5.72%
- outcome [3]: inactive
- max response [4]: -1.46%
- outcome [5]: inactive
- outcome [6]: inactive
- outcome [7]: inactive
- outcome [8]: inactive

SMILES: CC1CC(OC(=O)c2ccccc2O)CC(C)(C)C1 (stereo not drawn)
- Potency [9]: inactive
- Potency [10]: inactive
- Potency [11]: inactive
- Potency [12]: inactive
- Potency [13]: inactive
- Potency [14]: inactive
- Potency [15]: inactive
- Potency [16]: inactive
- Potency [17]: inactive
- Potency [18]: inactive
- max response [1]: -4.46%
- outcome [2]: inactive
- outcome [3]: inactive
- max response [4]: -9.15%
- max response [5]: -4.04%
- outcome [6]: inactive
- outcome [19]: inactive
- outcome [7]: inactive
- outcome [8]: inactive

SMILES: COc1ccc2cc(CCC(C)=O)ccc2c1
- Potency [9]: inactive
- Potency [10]: inactive
- Potency [11]: inactive
- Potency [12]: inactive
- Potency [13]: inactive
- Potency [14]: inactive
- Potency [15]: inactive
- Potency [16]: inactive
- Potency [17]: inactive
- Potency [18]: inactive
- Potency [20]: inactive
- outcome [1]: inactive
- outcome [2]: inactive
- outcome [3]: inactive
- max response [4]: -1.62%
- max response [5]: -0.0731%
- outcome [6]: inactive
- outcome [19]: inactive
- outcome [7]: inactive
- outcome [8]: inactive

SMILES: C[N+]1(C)CCCC(OC(=O)C(O)(c2ccccc2)c2ccccc2)C1 (stereo not drawn)
- max response [1]: 2.14%
- max response [2]: -3.74%
- outcome [3]: inactive
- max response [4]: -3.88%
- max response [5]: 4.37%
- outcome [6]: inactive
- outcome [7]: inactive
- outcome [8]: inactive

SMILES: C=CCOc1ccccc1OCC(O)CNC(C)C (stereo not drawn)
- max response [1]: -3.74%
- max response [2]: 3.92%
- outcome [3]: inactive
- max response [4]: -1.61%
- max response [5]: 4.04%
- outcome [6]: inactive
- outcome [7]: inactive
- outcome [8]: inactive

SMILES: O=C(NCC(O)CO)c1c(I)c(C(=O)NCC(O)CO)c(I)c(N(CCO)C(=O)CO)c1I (stereo not drawn)
- max response [1]: -2.46%
- max response [2]: -0.64%
- outcome [3]: inactive
- max response [4]: 27.3%
- max response [5]: 2.96%
- outcome [6]: inactive
- outcome [7]: inactive
- outcome [8]: inactive

SMILES: Cn1cc(C(=O)[C@@H]2CCc3nc[nH]c3C2)c2ccccc21
- outcome [1]: inactive
- max response [2]: 3.07%
- outcome [3]: inactive
- max response [4]: -12.7%
- max response [5]: -0.574%
- outcome [6]: inactive
- outcome [7]: inactive

SMILES: CC1(C)S[C@@H]2[C@H](N=CN3CCCCCC3)C(=O)N2[C@H]1C(=O)O
- max response [1]: -6.32%
- max response [2]: -2.19%
- outcome [3]: inactive
- max response [4]: -4.82%
- outcome [5]: inactive
- outcome [6]: inactive
- outcome [7]: inactive
- outcome [8]: inactive

SMILES: CN1C(=O)CC(c2ccccc2)C1=O (stereo not drawn)
- max response [1]: 1.89%
- max response [2]: -5.41%
- outcome [3]: inactive
- max response [4]: 0.936%
- outcome [5]: inactive
- outcome [6]: inactive
- outcome [7]: inactive
- outcome [8]: inactive

SMILES: CC(C)(C)NCC(O)COc1cccc2c1CCC(=O)N2 (stereo not drawn)
- max response [1]: 4.08%
- max response [2]: -0.291%
- outcome [3]: inactive
- max response [4]: 7.08%
- max response [5]: 3.67%
- outcome [6]: inactive
- outcome [7]: inactive
- outcome [8]: inactive

SMILES: CCCCCOC(=O)Nc1nc(=O)n([C@@H]2O[C@H](C)[C@@H](O)[C@H]2O)cc1F
- outcome [1]: inactive
- outcome [2]: inactive
- outcome [3]: inactive
- max response [4]: -8.69%
- max response [5]: 3.66%
- outcome [6]: inactive
- outcome [19]: inactive
- outcome [7]: inactive
- outcome [8]: inactive

SMILES: O=C(/C=C/c1ccc(O)c(O)c1)O[C@@H]1C[C@@](OC(=O)/C=C/c2ccc(O)c(O)c2)(C(=O)O)C[C@@H](O)[C@@H]1O
- max response [1]: -6.43%
- max response [2]: -4.83%
- outcome [3]: inactive
- max response [4]: -0.0821%
- max response [5]: -0.0883%
- outcome [6]: inactive
- outcome [7]: inactive
- outcome [8]: inactive

SMILES: Cc1cc(O)cc(C)c1Cl
- Potency [13]: 12 µM (active)
- Potency [15]: inactive
- Potency [20]: 7.57 µM (active)
- max response [1]: -1.3%
- outcome [2]: inactive
- outcome [3]: inactive
- max response [4]: 4.13%
- max response [5]: 1.17%
- outcome [6]: inactive
- outcome [19]: inactive
- outcome [7]: inactive

SMILES: CCC(C)(CN(C)C)OC(=O)c1ccccc1 (stereo not drawn)
- max response [1]: -17.5%
- outcome [2]: inactive
- outcome [3]: inactive
- max response [4]: 0.865%
- max response [5]: -14.8%
- outcome [6]: inactive
- outcome [19]: inactive
- outcome [7]: inactive
- outcome [8]: inactive

SMILES: FC(F)(F)C(Cl)Br (stereo not drawn)
- Potency [9]: inactive
- Potency [10]: inactive
- Potency [11]: inactive
- Potency [12]: inactive
- Potency [13]: inactive
- Potency [14]: inactive
- Potency [15]: inactive
- Potency [16]: inactive
- Potency [17]: inactive
- Potency [18]: inactive
- max response [1]: 3.98%
- max response [2]: 0.482%
- outcome [3]: inactive
- max response [4]: -3.43%
- outcome [5]: inactive
- outcome [6]: inactive
- outcome [7]: inactive
- outcome [8]: inactive

SMILES: COCC(=O)Nc1c(I)c(C(=O)NCC(O)CO)c(I)c(C(=O)N(C)CC(O)CO)c1I (stereo not drawn)
- max response [1]: -2.09%
- max response [2]: -5.16%
- outcome [3]: inactive
- max response [4]: 11.7%
- max response [5]: 1.05%
- outcome [6]: inactive
- outcome [7]: inactive

SMILES: C1CCN2C[C@@H]3C[C@@H](CN4CCCC[C@@H]34)[C@H]2C1
- outcome [1]: inactive
- max response [2]: -9.35%
- outcome [3]: inactive
- max response [4]: 4.47%
- max response [5]: 3.41%
- outcome [6]: inactive
- outcome [7]: inactive
- outcome [8]: inactive

SMILES: CC1(c2ccccc2)OC(C(=O)O)=CC1=O (stereo not drawn)
- max response [1]: -0.824%
- max response [2]: 1.9%
- outcome [3]: inactive
- max response [4]: 17.3%
- max response [5]: -3.39%
- outcome [6]: inactive
- outcome [7]: inactive
- outcome [8]: inactive

SMILES: C/C(=C(\CCO)SS/C(CCO)=C(\C)N(C=O)Cc1cnc(C)nc1N)N(C=O)Cc1cnc(C)nc1N
- outcome [1]: inactive
- max response [2]: -0.967%
- outcome [3]: inactive
- max response [4]: -5.06%
- max response [5]: -2.04%
- outcome [6]: inactive
- outcome [7]: inactive

SMILES: O=C(O)c1cc(=O)c2ccccc2o1
- Potency [9]: inactive
- Potency [10]: inactive
- Potency [11]: inactive
- Potency [12]: inactive
- Potency [13]: inactive
- Potency [14]: inactive
- Potency [15]: inactive
- Potency [16]: inactive
- Potency [17]: inactive
- Potency [18]: inactive
- max response [1]: 2.58%
- max response [2]: -0.978%
- outcome [3]: inactive
- max response [4]: -5.78%
- outcome [5]: inactive
- outcome [6]: inactive
- outcome [7]: inactive
- outcome [8]: inactive
